# In the supplement of paper PMC7411054:
# Assays:
# Conditions in all cases: treatment time: 24 h
# [1] = tested on: A549-ACTB-RAB5A; test: lowest phenotypically active concentration; higher = less potent
# Outline: (§1)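 Each of fifteen gene-edited A549, HepG2 and WPMY1 reporter lines, marked with BFP for segmentation and GFP and RFP/FusionRed, was treated in four wells at 0.3, 1, 3 or 9 µM for 24 h prior to live imaging. Normalisation of per-well live-cell features used solvent control wells. Deviation needed ≥3 of 4 wells beyond the 95th percentile of control Euclidean distances, and reproducibility needed a median replicate Pearson correlation above the 95th percentile of non-replicates. Both were required for phenotypic activity.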
# [2] = tested on: A549-GM130-SQSTM1; test: as above
# Outline: as §1
# [3] = tested on: HepG2-ACTB-RAB5A; test: as above
# Outline: as §1
# [4] = tested on: WPMY1-CANX-COX4; test: as above
# Outline: as §1
# [5] = tested on: WPMY1-GM130-SQSTM1; test: as above
# Outline: as §1
# [6] = tested on: A549-ACTB-RAB5A; test: phenotypically active (imaging signature differs from DMSO and reproducible) at any of 0.3-9 uM (binary (1 = active, 0 = inactive)); higher = active
# Outline: as §1
# [7] = tested on: A549-CANX-COX4; test: as above
# Outline: as §1
# [8] = tested on: A549-GM130-SQSTM1; test: as above
# Outline: as §1
# [9] = tested on: A549-TP53BP1-CLTA; test: as above
# Outline: as §1
# [10] = tested on: A549-TUBA1B-RELA; test: as above
# Outline: as §1
# [11] = tested on: HepG2-ACTB-RAB5A; test: as above
# Outline: as §1
# [12] = tested on: HepG2-CANX-COX4; test: as above
# Outline: as §1
# [13] = tested on: HepG2-GM130-SQSTM1; test: as above
# Outline: as §1
# [14] = tested on: HepG2-TP53BP1-CLTA; test: as above
# Outline: as §1
# [15] = tested on: HepG2-TUBA1B-RELA; test: as above
# Outline: as §1
# [16] = tested on: WPMY1-ACTB-RAB5A; test: as above
# Outline: as §1
# [17] = tested on: WPMY1-CANX-COX4; test: as above
# Outline: as §1
# [18] = tested on: WPMY1-GM130-SQSTM1; test: as above
# Outline: as §1
# [19] = tested on: WPMY1-TP53BP1-CLTA; test: as above
# Outline: as §1
# [20] = tested on: WPMY1-TUBA1B-RELA; test: as above
# Outline: as §1
Structure (SMILES),lowest phenotypically active concentration [1] [µM],lowest phenotypically active concentration [2] [µM],lowest phenotypically active concentration [3] [µM],lowest phenotypically active concentration [4] [µM],lowest phenotypically active concentration [5] [µM],phenotypically active [6],phenotypically active [7],phenotypically active [8],phenotypically active [9],phenotypically active [10],phenotypically active [11],phenotypically active [12],phenotypically active [13],phenotypically active [14],phenotypically active [15],phenotypically active [16],phenotypically active [17],phenotypically active [18],phenotypically active [19],phenotypically active [20]
CN(C)CC(O)Cn1c2ccc(Br)cc2c2cc(Br)ccc21 (centres undefined) [Wiskostatin],3,1,3,3,3,1 (active),0 (inactive),1 (active),0 (inactive),1 (active),1 (active),1 (active),1 (active),1 (active),1 (active),1 (active),1 (active),1 (active),1 (active),1 (active)
Cc1c(O)cccc1C(=O)N[C@@H](CSc1ccccc1)[C@H](O)CN1C[C@H]2CCCC[C@H]2C[C@H]1C(=O)NC(C)(C)C [nelfinavir],9,9,9,9,3,1 (active),0 (inactive),1 (active),0 (inactive),1 (active),1 (active),1 (active),1 (active),0 (inactive),1 (active),1 (active),1 (active),1 (active),0 (inactive),1 (active)
O=c1cc(N2CCOCC2)oc2c(-c3cccc4c3sc3ccccc34)cccc12,1,1,1,1,3,1 (active),0 (inactive),1 (active),0 (inactive),1 (active),1 (active),1 (active),1 (active),1 (active),1 (active),1 (active),1 (active),1 (active),1 (active),1 (active)
CC(CN(C)C)CN1c2ccccc2Sc2ccccc21.CC(CN(C)C)CN1c2ccccc2Sc2ccccc21 (centres undefined) [alimemazine],9,9,9,,≤ 0.3,1 (active),0 (inactive),1 (active),0 (inactive),1 (active),1 (active),0 (inactive),1 (active),1 (active),1 (active),1 (active),0 (inactive),1 (active),0 (inactive),1 (active)
CNCCCC12CCC(c3ccccc31)c1ccccc12 [maprotiline],3,3,9,9,9,1 (active),0 (inactive),1 (active),0 (inactive),1 (active),1 (active),0 (inactive),1 (active),1 (active),1 (active),1 (active),1 (active),1 (active),1 (active),1 (active)
